Values joined by “and” are separate entries in the source; they are usually repeats but may differ in a detail not shown here. Equal values may be shown once. Where a structure was tested more than once in an assay, its records may differ in their call. Active and inactive are the calls of the source. Rule for the calls: active = hit-call score of the fitted dose curve at least 0.9, where 1 is the maximum; inactive = score below 0.9.
Tests used:
[1] = APR_HepG2_CellLoss_72hr: Apredica 72-hour HepG2 Assay for Cell Loss (AID 2282915); conditions: high-content imaging
Outline: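 HepG2 cells exposed 72 h to compound at 0.39–200 uM (10 concentrations, duplicate) in 0.5% DMSO. Fixed with 3.7% formaldehyde and Hoechst 33342-stained. Imaged at 20x; nuclear count gives cell number, fitted bidirectionally versus DMSO.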

[2] = APR_HepG2_P-H2AX_72hr: Apredica 72-hour HepG2 Assay for H2AX Phosphorylation (AID 2282916); conditions: imaging, actives raise or lower the signal;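 note: phospho-histone H2A.x immunostain intensity per cell marking DNA damage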
Outline: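 Phospho-histone H2A.x immunofluorescence, multiplexed with Hoechst and c-Jun, quantified by high-content imaging. Compounds applied to HepG2 for 72 h across ten concentrations (0.39–200 uM, 0.5% DMSO), in duplicate; DMSO baseline.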

[3] = APR_HepG2_MitoMembPot_72hr: Apredica 72-hour HepG2 Assay for Mitochondrial Membrane Potential (AID 2282917); conditions: imaging, actives raise or lower the signal
Outline: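 HepG2 cells dosed 72 hr with compound at 0.39–200 uM in duplicate, 0.5% v/v DMSO final. Mitochondria stained with 250 nM MitoTracker Red CMXRos for 30 min before formaldehyde fixation, imaged by high-content fluorescence; bidirectional fit versus DMSO.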

[4] = APR_HepG2_MitoticArrest_72hr: Apredica 72-hour HepG2 Assay for Mitotic Arrest (AID 2282918); conditions: high-content imaging, actives raise or lower the signal
Outline: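 HepG2 cells were exposed for 72 hr to compound at 0.39–200 uM (10 concentrations, duplicate) in 0.5% v/v DMSO, fixed in 3.7% formaldehyde, immunostained for phospho-histone H3 with Hoechst 33342 and imaged by high-content fluorescence; bidirectional fits versus DMSO.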

[5] = APR_HepG2_MicrotubuleCSK_72hr: Apredica 72-hour HepG2 Assay for Microtubule CSK Stabilty (AID 2282919); conditions: HepG2 microtubule cytoskeleton, high-content imaging, actives raise or lower the signal
Outline: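 HepG2, 72 hr cmpd exposure, 0.39–200 uM (10 pts, duplicate), 0.5% DMSO. 3.7% formaldehyde fix, 0.5% Triton perm, anti-alpha-tubulin/Cy5 plus Hoechst. HCS fluorescence intensity; bidirectional fit vs DMSO baseline; taxol as positive control.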

[6] = APR_HepG2_P-H2AX_24hr: Apredica 24-hour HepG2 Assay for H2AX Phosphorylation (AID 2282920); conditions: high-content imaging, actives raise or lower the signal
Outline: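 HepG2 human liver cells were exposed for 24 hr to compounds at 0.39–200 uM in duplicate, with 0.5% v/v DMSO final. Fixed cells were immunostained for phospho-histone H2A.x plus Hoechst 33342, imaged by HCS fluorescence, and fitted bidirectionally against DMSO.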

[7] = APR_HepG2_StressKinase_72hr: Apredica 72-hour HepG2 Assay for Stress Kinase (AID 2282921); conditions: HepG2 stress kinase (phospho-c-Jun) imaging, actives raise or lower the signal
Outline: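 Stress kinase signal is phospho-c-Jun immunofluorescence (1:500 primary, Cy3 secondary) in fixed, permeabilized human HepG2 cells imaged at 20x. Exposure lasted 72 hr over ten concentrations from 0.39 to 200 uM, 0.5% DMSO, in duplicate. Bidirectional fit versus DMSO.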

[8] = APR_HepG2_StressKinase_24hr: Apredica 24-hour HepG2 Assay for Stress Kinase (AID 2282922); conditions: HepG2 stress kinase (phospho-c-Jun) imaging, actives raise or lower the signal
Outline: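 Read-out: phospho-c-Jun immunofluorescence (Cy3 secondary) quantified by high-content imaging at 20x, nuclei defined by Hoechst 33342. Human HepG2 liver cells dosed 24 hr, 0.39–200 uM, DMSO 0.5% v/v; gain or loss of signal fitted relative to DMSO.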

[9] = APR_HepG2_p53Act_72hr: Apredica 72-hour HepG2 Assay for p53 Activation (AID 2282923); conditions: high-content imaging, actives raise or lower the signal;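 note: average cellular p53 protein immunofluorescence intensity in HepG2 cells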
Outline: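 After 72 h with compound (ten points, 0.39 to 200 uM, final DMSO 0.5% v/v), fixed HepG2 cells were labelled with sheep anti-p53 and Hoechst 33342 and imaged; gain or loss versus DMSO scored.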

[10] = APR_HepG2_MitoMass_72hr: Apredica 72-hour HepG2 Assay for Mitochondrial Mass (AID 2282924); conditions: high-content imaging, actives raise or lower the signal;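 note: MitoTracker Red CMXRos stain intensity per cell imaged as mitochondrial mass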
Outline: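 Read-out: MitoTracker Red fluorescence intensity from automated imaging (20x, six fields per well) in human HepG2 liver cells. Dosing ran 72 hr, 0.39–200 uM, 0.5% DMSO; bidirectional curve fitting versus DMSO baseline.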

[11] = APR_HepG2_NuclearSize_72hr: Apredica 72-hour HepG2 Assay for Nuclear Size (AID 2282925); conditions: high-content imaging, actives raise or lower the signal
Outline: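 Read-out: nuclear diameter from Hoechst 33342 images (ArrayScan, 20x, six fields/well), via cell-cycle image analysis. HepG2 were dosed 0.39–200 uM for 72 hr in 0.5% DMSO. Bidirectional fit relative to DMSO.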

[12] = ATG_CRE_CIS: Attagene CIS-FACTORIAL HepG2 Assay for human cAMP Responsive Element (CRE) binding protein 3 (AID 2282926); conditions: HepG2 CRE cis-reporter, Attagene multiplexed mRNA; actives raise or lower the signal
Outline: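 Capillary electrophoresis of 6-FAM-labelled, HpaI-digested PCR products quantified reporter transcripts. These came from HepG2 transiently transfected with cis-element reporters and exposed to test chemicals for 24 hours, with DMSO defining baseline activity.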

[13] = target: CCAAT/enhancer-binding protein beta (Homo sapiens) (UniProt P17676); experiment: ATG_C_EBP_CIS: Attagene CIS-FACTORIAL HepG2 Assay for human CCAAT/Enhancer Binding Protein (C/EBP) beta (AID 2282927); conditions: HepG2 Attagene cis-factorial transcription factor reporter; actives raise or lower the signal
Outline: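 Transiently transfected HepG2 (MRTU library, endogenous TF-driven promoters); 24 h dosing; total RNA → oligo(dT) RT → PCR → 6-FAM primer extension → HpaI digest → CE; fit bidirectionally vs DMSO.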

[14] = ATG_CMV_CIS: Attagene CIS-FACTORIAL HepG2 Assay for human CMV (Internal Marker) (AID 2282928); conditions: HepG2 CMV promoter reporter, transcription factor profiling; actives raise or lower the signal;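 note: endpoint acts as a background internal control marker rather than a target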
Outline: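 Readout: fluorescent reporter cDNA fragments separated by capillary electrophoresis after RT-PCR and HpaI cut. Cells: HepG2 carrying transfected cis-promoter reporter constructs, dosed 24 h. Endpoint serves as background internal-marker control, fit bidirectionally versus DMSO.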

[15] = ATG_DR4_LXR_CIS: Attagene CIS-FACTORIAL HepG2 Assay for human Liver X Receptor (LXR), DR4 submotif (AID 2282929); conditions: HepG2 Attagene DR4 cis-reporter, mRNA transcription; actives raise or lower the signal
Outline: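 The endpoint is DR4-element-driven reporter transcripts after 24 h chemical exposure of transfected HepG2 cells. These were measured via RT-PCR and capillary electrophoresis, and gain or loss of signal was fitted relative to DMSO controls.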

[16] = target: Aryl hydrocarbon receptor (Homo sapiens) (UniProt P35869); experiment: ATG_Ahr_CIS: Attagene CIS-FACTORIAL HepG2 Assay for human Aryl Hydrocarbon Receptor (Ahr) (AID 2282930); conditions: HepG2 AhR cis-factorial reporter transcription; actives raise or lower the signal
Outline: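 Read-out: reporter mRNA quantified by RT-PCR with fluorescent primer extension and capillary electrophoresis. Human HepG2 liver cells carried transfected cis-promoter reporter units and were exposed to chemical for 24 h; gain or loss fitted relative to DMSO.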

[17] = ATG_AP_1_CIS: Attagene CIS-FACTORIAL HepG2 Assay for human Activator Protein 1 (AP-1) (AID 2282931); conditions: HepG2 Attagene cis-factorial AP-1 reporter mRNA; actives raise or lower the signal
Outline: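 Readout is reporter transcript level from endogenous transcription factor activity, quantified by RT-PCR with fluorescent primer extension and capillary electrophoresis. Transiently transfected HepG2 cells, 24 h exposure. Curves fitted both directions versus DMSO.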

[18] = ATG_AP_2_CIS: Attagene CIS-FACTORIAL HepG2 Assay for human Activator Protein 2 (AP-2) (AID 2282932); conditions: HepG2 AP-2 cis-reporter, Attagene transcription factor profiling; actives raise or lower the signal
Outline: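 Liver-derived HepG2 line, cis-reporter system measuring endogenous factors; 24 h dosing; reporter mRNA detected by fluorescent RT-PCR and capillary electrophoresis.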

[19] = ATG_BRE_CIS: Attagene CIS-FACTORIAL HepG2 Assay for human Bone Morphogenetic Protein (BMP) Response Element (BRE) (AID 2282933); conditions: HepG2 BMP response element reporter, Attagene transcription factor profiling; actives raise or lower the signal
Outline: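 Endogenous transcription factor activity at a BMP response element was monitored in transfected HepG2 cells 24 h after dosing. Fluorescent RT-PCR products were resolved by capillary electrophoresis, and activity was fitted in both directions versus DMSO.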

[20] = target: Retinoic acid receptor alpha (Homo sapiens) (UniProt P10276); experiment: ATG_DR5_RAR_CIS: Attagene CIS-FACTORIAL HepG2 Assay for human Retinoic Acid Receptor Alpha (RARE), DR5 submotif (AID 2282934); conditions: HepG2 Attagene cis-factorial RARE DR5 reporter, mRNA; actives raise or lower the signal
Outline: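 Read-out: DR5-driven reporter transcript measured by RT-PCR, 6-FAM primer extension, HpaI digest and capillary electrophoresis. Human HepG2 liver cells carry transiently transfected cis-element reporter constructs; dosing lasts 24 h. Gain or loss of signal fitted against DMSO baseline.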

Measured: AC50

Aryl hydrocarbon receptor (Homo sapiens), sequence (P35869 whole entry, looked up): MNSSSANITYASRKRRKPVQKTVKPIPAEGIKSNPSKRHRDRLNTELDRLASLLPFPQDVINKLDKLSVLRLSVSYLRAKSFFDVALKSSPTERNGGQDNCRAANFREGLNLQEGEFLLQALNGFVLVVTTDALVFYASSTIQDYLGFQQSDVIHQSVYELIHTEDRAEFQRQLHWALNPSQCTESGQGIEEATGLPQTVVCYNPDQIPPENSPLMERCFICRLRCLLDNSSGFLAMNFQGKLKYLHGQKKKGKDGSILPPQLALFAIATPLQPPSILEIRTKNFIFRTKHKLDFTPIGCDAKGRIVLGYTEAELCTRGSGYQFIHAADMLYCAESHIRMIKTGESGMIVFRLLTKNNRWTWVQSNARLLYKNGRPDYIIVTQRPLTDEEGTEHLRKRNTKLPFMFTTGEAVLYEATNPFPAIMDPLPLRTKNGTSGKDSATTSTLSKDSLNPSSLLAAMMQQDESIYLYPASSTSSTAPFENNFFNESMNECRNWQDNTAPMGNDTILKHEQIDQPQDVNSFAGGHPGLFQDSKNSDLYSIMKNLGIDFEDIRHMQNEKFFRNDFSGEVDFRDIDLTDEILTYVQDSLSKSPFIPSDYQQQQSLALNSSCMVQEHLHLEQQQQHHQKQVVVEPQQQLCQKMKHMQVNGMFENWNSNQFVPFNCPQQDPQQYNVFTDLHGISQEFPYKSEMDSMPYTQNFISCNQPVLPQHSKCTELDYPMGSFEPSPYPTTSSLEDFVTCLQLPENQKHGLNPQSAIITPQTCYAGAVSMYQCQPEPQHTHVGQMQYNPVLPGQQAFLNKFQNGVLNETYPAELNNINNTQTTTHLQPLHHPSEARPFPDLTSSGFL
Retinoic acid receptor alpha (Homo sapiens), sequence (P10276 whole entry, looked up): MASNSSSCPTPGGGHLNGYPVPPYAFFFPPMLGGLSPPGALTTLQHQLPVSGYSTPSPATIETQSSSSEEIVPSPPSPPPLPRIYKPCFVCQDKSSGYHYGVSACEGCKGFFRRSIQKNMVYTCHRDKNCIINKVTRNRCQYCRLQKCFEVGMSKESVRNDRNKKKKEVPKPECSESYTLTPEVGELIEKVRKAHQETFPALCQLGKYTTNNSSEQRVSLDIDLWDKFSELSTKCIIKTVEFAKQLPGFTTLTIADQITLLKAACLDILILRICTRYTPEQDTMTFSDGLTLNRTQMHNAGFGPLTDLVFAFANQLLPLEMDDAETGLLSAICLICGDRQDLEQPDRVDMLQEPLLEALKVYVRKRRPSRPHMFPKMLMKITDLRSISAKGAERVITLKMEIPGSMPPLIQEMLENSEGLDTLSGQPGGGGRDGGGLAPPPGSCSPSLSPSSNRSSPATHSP
CCAAT/enhancer-binding protein beta (Homo sapiens), sequence (P17676 whole entry, looked up): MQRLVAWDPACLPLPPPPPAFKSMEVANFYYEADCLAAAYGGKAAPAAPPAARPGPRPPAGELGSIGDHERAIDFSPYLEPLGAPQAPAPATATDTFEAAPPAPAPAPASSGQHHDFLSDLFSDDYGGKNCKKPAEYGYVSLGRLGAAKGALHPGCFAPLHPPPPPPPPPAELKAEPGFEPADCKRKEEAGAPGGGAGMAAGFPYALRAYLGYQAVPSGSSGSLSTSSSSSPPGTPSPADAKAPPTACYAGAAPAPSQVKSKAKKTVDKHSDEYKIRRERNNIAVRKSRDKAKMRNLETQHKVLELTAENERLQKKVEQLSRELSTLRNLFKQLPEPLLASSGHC

O=S(=O)(O)C(F)(F)C(F)(F)C(F)(F)C(F)(F)C(F)(F)C(F)(F)C(F)(F)C(F)(F)F
inactive: [2] | [3] | [4] | [5] | [6] | [7] | [8] | [9] | [10] | [11] | [12] | [13] | [14] | [15] | [16] | [17] | [18] | [19]
active: [1] 111 µM [middle of 5 runs] | [2] 104 µM and 9.71 µM and 107 µM | [5] 111 µM | [6] 108 µM [middle of 4 runs] | [7] 111 µM and 107 µM | [9] 5.6 µM and 106 µM | [11] 110 µM and 9.67 µM | [12] 142 µM and 53.4 µM | [14] 61.4 µM and 191 µM and 89.9 µM | [16] 180 µM and 40.3 µM | [17] 26.9 µM [middle of 8 runs] | [18] 140 µM and 26.8 µM

Oc1cc(Cl)ccc1Oc1ccc(Cl)cc1Cl
inactive: [2] | [3] | [4] | [5] | [6] | [7] | [8] | [9] | [10] | [11] | [12] | [13] | [14] | [15] | [16] | [17] | [18] | [19]
active: [1] 35.3 µM and 26.9 µM and 67 µM | [2] 24.4 µM and 34.3 µM | [3] 35 µM | [4] 27.9 µM | [5] 98.6 µM and 71.5 µM | [6] 27.9 µM and 45.5 µM | [7] 49.2 µM | [9] 14.9 µM and 16.3 µM | [10] 170 µM | [11] 36.8 µM | [12] 8.07 µM [middle of 4 runs] | [13] 20.5 µM | [14] 8.95 µM [middle of 5 runs] | [15] 17.6 µM [middle of 4 runs] | [16] 5.97 µM | [17] 8.94 µM [middle of 5 runs] | [18] 20.7 µM | [19] 7.15 µM [middle of 6 runs]

CCS(=O)(=O)c1cccnc1S(=O)(=O)NC(=O)Nc1nc(OC)cc(OC)n1
inactive: [1] | [2] | [3] | [4] | [5] | [6] | [7] | [8] | [9] | [10] | [11] | [12] | [13] | [14] | [15] | [16] | [17] | [18] | [19] | [20]

OCCOc1ccccc1
inactive: [1] | [2] | [3] | [4] | [5] | [6] | [7] | [8] | [9] | [10] | [11] | [12] | [13] | [14] | [15] | [16] | [17] | [18] | [19] | [20]
